Experimental data from article PMC13494018.

B1: design_602_0a1f3d3d-7d26-454b-9b34-ebe8ef9bc7d4_2169_dldesign_0_cycle1_af2pred (protein)
chain: SAFEILKVIEEKAKEVYEITKEENPKIAKKIAAAAYTAGVALGAGDEEEAKKVIEKGKALADKEGAEKGKKALEEAVEEVKKKAKE
B2: design_602_0a1f3d3d-7d26-454b-9b34-ebe8ef9bc7d4_576_dldesign_0_cycle1_af2pred (protein)
chain: AEAEKQAALAEASQLLLEANSFAKWVSEYAKELGQEDIAKKAEEAGKEYTKKAKAYIKAGKAEEAKKEAEKLLEEAEKLYKEAKEKA
B3: design_602_0a1f3d3d-7d26-454b-9b34-ebe8ef9bc7d4_268_dldesign_0_cycle1_af2pred (protein)
chain: VEEKAKKYIEEAKKKAKEMKELGKKNPAAKENYDAAAKVWETAAKEIEKDPSKAEEYEKKAKKTIAVLLDAANAEL
B4: design_602_0a1f3d3d-7d26-454b-9b34-ebe8ef9bc7d4_1801_dldesign_0_cycle1_af2pred (protein)
chain: GKLVEEAKKALEEAKALAAKNPELAKMAEAALERFEKSLRAGLAAADGLASTAAKLGAEDPENAKLAELAGKAAELLFEAI
B5: design_602_0a1f3d3d-7d26-454b-9b34-ebe8ef9bc7d4_1707_dldesign_0_cycle1_af2pred (protein)
chain: AAAAEAFGKELAAMLDEAYDKSTEDLEKAKEVLAKLKAKAEAAPAEVAEYAKKALKTAKSIEDSIEIEEKLKK
B6: design_602_0a1f3d3d-7d26-454b-9b34-ebe8ef9bc7d4_1205_dldesign_0_cycle1_af2pred (protein)
chain: LKERIEKLKEEGKKLEEEAEEMKDKDASAKLYQLAHAALAAAKRAEEALKAGNKEEAEKYLKIGEEAVKKGKEILKKGKA
B7: design_602_0a1f3d3d-7d26-454b-9b34-ebe8ef9bc7d4_418_dldesign_0_cycle1_af2pred (protein)
chain: SEEAKKLAEEAKKEMGNIRLDAYDKASEVNVEEAKKIFEEAKEKIEKIAKETAELVPEYAEEILKGGEKAMKALERAAKDIEKAE
B8: design_603_0b98da89-d791-4423-9b2d-fd1b7292da18_202_dldesign_0_cycle1_af2pred (protein)
chain: GSATVDALEKALDAREELLRLAKELPPERAELAEKLRAAAEELRETIRRAQKLSPEEGAALITAAAEKARALAKEVKAA
B9: design_602_0a1f3d3d-7d26-454b-9b34-ebe8ef9bc7d4_766_dldesign_0_cycle1_af2pred (protein)
chain: GELEALAERAAELVLDPEKAEEGVALVVERLRALTDPAEIARLVQLVQQALAEAAAKNPEKAAQLRAAAKRVVEAAREIVAEKAAAA
B10: design_602_0a1f3d3d-7d26-454b-9b34-ebe8ef9bc7d4_1719_dldesign_0_cycle1_af2pred (protein)
chain: GLAEEYKKKAEEAEEKAFNSKNVEAAYYYLKASQYYNAAAIYTKKGEEYLEKAKESYEKGKEYEKKGEEIEKK
B11: design_602_0a1f3d3d-7d26-454b-9b34-ebe8ef9bc7d4_227_dldesign_0_cycle1_af2pred (protein)
chain: GAAAKAEAAKLAHESNEAKAEAVAHPEKAAEEAKKIKERLKELEKKAKEAPAEVAKYYAKAAKIAKKNLEEAKKVAEEAKA
B12: design_602_0a1f3d3d-7d26-454b-9b34-ebe8ef9bc7d4_533_dldesign_0_cycle1_af2pred (protein)
chain: SLKEELAEKAEEKAKKAVEALKAYAKADPSKAEEMAAAAKKVKEAAERGKKGNVQEAGSAEVLAESALSAAEKKLKEL
B13: design_602_0a1f3d3d-7d26-454b-9b34-ebe8ef9bc7d4_1422_dldesign_0_cycle1_af2pred (protein)
chain: DAFLKEAEKLKKKLTEELKKLKEEAKKLTPEVQKKVLEEVKEAEEALKKALELAKKGDKKEAGKAAQEALEKLAEARWLVNKAK
B14: design_602_0a1f3d3d-7d26-454b-9b34-ebe8ef9bc7d4_1768_dldesign_0_cycle1_af2pred (protein)
chain: EEKERAKKFGEGYGEAQLDLAESAMKKATKPEEVKKAAETAAERARKRAKEGTPEEAEELLKAAEKIEKLGKEYLAKL
B15: design_603_0b98da89-d791-4423-9b2d-fd1b7292da18_39_dldesign_0_cycle1_af2pred (protein)
chain: EETFKKAVEELLKIAKEVYKKDPKAGSAAAGEIYRGKAEYEATGNLEVGVEELQKAAEIIKKADKELGEKAKKIVEEAKKK
B16: design_602_0a1f3d3d-7d26-454b-9b34-ebe8ef9bc7d4_1819_dldesign_0_cycle1_af2pred (protein)
chain: GSAIMDAQAKAVEIRTEAEKLAKEYKDLPTAKDFKKAAEIAREALKNGEEAIELSKKAEELLEKAKKKLKEELEKK
B17: design_602_0a1f3d3d-7d26-454b-9b34-ebe8ef9bc7d4_487_dldesign_0_cycle1_af2pred (protein)
chain: EEEKRIEEAKKKAREAAEKAREYGKKIIKLGYDPKKAAELAQKAQEARAEAEALPEKAEEAAKKAKEAAEELEKLLKEAEA
B18: design_602_0a1f3d3d-7d26-454b-9b34-ebe8ef9bc7d4_1646_dldesign_0_cycle1_af2pred (protein)
chain: SEFKKKAKLISEAELLINRMAALSPEAAAGAKAILKLAEGGKQEEAEKKIKEIKAASPEEATKLAIEVGKKVAAE
B19: design_602_0a1f3d3d-7d26-454b-9b34-ebe8ef9bc7d4_1333_dldesign_0_cycle1_af2pred (protein)
chain: EKERKEKIAKILLESAKDAMKEAEKALKEGKAKKAMMLATLAVSSAKNAYDFGKEASKELAEEAKKALEEAKEMLKKVKKALE
B20: design_602_0a1f3d3d-7d26-454b-9b34-ebe8ef9bc7d4_595_dldesign_0_cycle1_af2pred (protein)
chain: AAAVKAKMQAIAAAAKDAAKRAKEVAEKTGSTEAEADAVRAQHLSDAATINANGTQAQADAAQARLDVLKARAEKLEKEAKE
B21: design_602_0a1f3d3d-7d26-454b-9b34-ebe8ef9bc7d4_1060_dldesign_0_cycle1_af2pred (protein)
chain: GEEKEKKVEEIEKKAKEEAKKYAEEIAKALKDPEKMKKIATEATDKLLEMAEEMVETDKKAGKKAAEMIREGLRIMKETYEKERKKA
B22: design_602_0a1f3d3d-7d26-454b-9b34-ebe8ef9bc7d4_1202_dldesign_0_cycle1_af2pred (protein)
chain: DEVEKILKEALEKMEEYKKKALEEAAKKDPETSKKLTELIEKRFEKREKELKEEMKKNKNDPEKAKRIGFHAVARAEITYEQAKLA
B23: design_603_0b98da89-d791-4423-9b2d-fd1b7292da18_10_dldesign_0_cycle1_af2pred (protein)
chain: EKEKEELRKELLEKYEEVKKAVEEALKNASNPEVQAELAKVVHEFQELAAEVGAKYPEIAEEAKKLRKEAIEEAKKAVEKSK
B24: design_602_0a1f3d3d-7d26-454b-9b34-ebe8ef9bc7d4_1603_dldesign_0_cycle1_af2pred (protein)
chain: KNTLEKAAEAIQAYREEATAYAKEISKKEGKEAGEKAYEEFKKKVKELIALAKADPEAGLKEATKLLEELKAK
B25: design_602_0a1f3d3d-7d26-454b-9b34-ebe8ef9bc7d4_1902_dldesign_0_cycle1_af2pred (protein)
chain: DEKKKNLLRAAALTLEEAIEALDTDKNWGAALARSAARYAEEAGDEETAAIAREAAELAAAGGPEVAPEAKALLKEAAERLKKKI
B26: design_602_0a1f3d3d-7d26-454b-9b34-ebe8ef9bc7d4_244_dldesign_0_cycle1_af2pred (protein)
chain: AAAEAAKAKVKAIAAKSYAKNPEAGQYITLALAFAKRGDLEEALASLDEAEKEDPTNYPEARAAVLAYYAALKA
B27: design_602_0a1f3d3d-7d26-454b-9b34-ebe8ef9bc7d4_1408_dldesign_0_cycle1_af2pred (protein)
chain: AAAAAAAAKAALDLAKEQLKKAKEYKELAKKYKEEGNISKANSAEADAINAAHAAIVAATKAAADPKYAAEAKKVKDEAEKLEKEVLE
B28: design_602_0a1f3d3d-7d26-454b-9b34-ebe8ef9bc7d4_881_dldesign_0_cycle1_af2pred (protein)
chain: EKEKAAKKIAELMDKAYDLISDGGEAEIKKGKELAKEAVKLGKEAGPELAKKAEKGLRALERLAEETEKALKK
B29: design_602_0a1f3d3d-7d26-454b-9b34-ebe8ef9bc7d4_1736_dldesign_0_cycle1_af2pred (protein)
chain: DLKEKVEKAEKILKKRKEKLEKAKEKGPKEAKKEAALAKEQMENLIEALKKILEEAKDDPETKAKAEKVIEEAKKLKEEAEKLEKE
B30: design_602_0a1f3d3d-7d26-454b-9b34-ebe8ef9bc7d4_299_dldesign_0_cycle1_af2pred (protein)
chain: EIGKIVDEALEKILELQAEAKKAGKEAAKEVDKVRKEMIKEAKKMAKEGKSAEEVKKFAEEKVEEAKKIAEEAKKK
B31: design_602_0a1f3d3d-7d26-454b-9b34-ebe8ef9bc7d4_1428_dldesign_0_cycle1_af2pred (protein)
chain: EEEEKKKKEYVEKIKKALKEVKEAGKKGTEEQKKLAAETADKLYELKAIAEFSNAEEAEKYAEKAEKLAKETLKKIKK
B32: design_602_0a1f3d3d-7d26-454b-9b34-ebe8ef9bc7d4_990_dldesign_0_cycle1_af2pred (protein)
chain: MDKDGIAYSIKAKHIAEAALILGEKSTPEMAEVFKEVAELAKEAAEAALKDAETGKKLLKEVLKKAREAKKKAEEAKKA
B33: design_603_0b98da89-d791-4423-9b2d-fd1b7292da18_74_dldesign_0_cycle1_af2pred (protein)
chain: KEKVKKLEEEAIKALKELSKYRDNPEKAAEYAEKLYEKAFEMGIPLSIASRAAKLAKEGEEGAKEGVKLIKEEAKKVIEE
B34: design_602_0a1f3d3d-7d26-454b-9b34-ebe8ef9bc7d4_1947_dldesign_0_cycle1_af2pred (protein)
chain: ATEEEVKAAVRETIKAAKKYVEAGGDAKEAAEIAHKAQEAKAEGIASGKLDEAYAKVKKLAEEAKAKAEEVEK
B35: design_602_0a1f3d3d-7d26-454b-9b34-ebe8ef9bc7d4_1230_dldesign_0_cycle1_af2pred (protein)
chain: AEAEKKAKEAVKLAEKYYEKAKELAKEAEKDPKLKEAAKKIKKDAEEIKKALEKGIKEGNEVEAAQTSKSLYRAAEAEYKRAKK
B36: design_603_0b98da89-d791-4423-9b2d-fd1b7292da18_78_dldesign_0_cycle1_af2pred (protein)
chain: MSENVKFASELIRKVVKEAKKIGKEKGASEEAKKKAIEEVAKAIDKISEAAQKGDKEKAKAIAEEAIKKIKKILEEGA
B37: design_602_0a1f3d3d-7d26-454b-9b34-ebe8ef9bc7d4_348_dldesign_0_cycle1_af2pred (protein)
chain: IDVKATADKFLKATEEAAKKDAELGKKTAKKAIYTLDVLGEADPEYKEYTDKKKEEIKKTLAELTAKQKAKE
B38: design_602_0a1f3d3d-7d26-454b-9b34-ebe8ef9bc7d4_1317_dldesign_0_cycle1_af2pred (protein)
chain: MEEKKEEEARKVAHEAFRVAALAENVASAAEKKGDEEIAKKAKEARKTAEKAMELAREGNVKEARKLAKEARKVVEELRKKLEA

Molecular target: VTCN1, Q7Z7D3
Sequence (Q7Z7D3 whole entry): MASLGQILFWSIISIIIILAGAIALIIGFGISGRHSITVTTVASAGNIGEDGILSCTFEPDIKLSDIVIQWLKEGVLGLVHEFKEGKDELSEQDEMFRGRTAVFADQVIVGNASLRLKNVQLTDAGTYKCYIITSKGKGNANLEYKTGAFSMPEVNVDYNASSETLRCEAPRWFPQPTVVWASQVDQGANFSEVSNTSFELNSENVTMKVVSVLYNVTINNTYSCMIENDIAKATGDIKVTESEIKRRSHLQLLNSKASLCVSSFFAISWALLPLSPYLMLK

Binding in a display sort, inactive:
B1 not found
B2 not found
B3 not found
B4 not found
B5 not found
B6 not found
B7 not found
B8 not found
B9 not found
B10 not found
B11 not found
B12 not found
B13 not found
B14 not found
B15 not found
B16 not found
B17 not found
B18 not found
B19 not found
B20 not found
B21 not found
B22 not found
B23 not found
B24 not found
B25 not found
B26 not found
B27 not found
B28 not found
B29 not found
B30 not found
B31 not found
B32 not found
B33 not found
B34 not found
B35 not found
B36 not found
B37 not found
B38 not found
